The supplement of paper PMC6897291
Structures can show the parent of a compound that is named as a salt.

Test system: U-2932
Assay: growth inhibition by drug alone (1 - RLU/untreated control) (fraction); higher = stronger inhibition
Settings: 177Lu-lilotomab satetraxetan 0 ug/ml
Protocol: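 U-2932 ABC-DLBCL cells were pretreated or not for 18 h with 1 ug/ml 177Lu-lilotomab satetraxetan (600 MBq/mg), washed and seeded (3000 cells/well) on 384-well plates pre-printed with the Selleck Cambridge Cancer Compound library. Viability was read by RealTime-Glo luminescence on days 3-6 after seeding. Effect = 1 - RLU/mean RLU of the 48 untreated no-drug control wells per plate; Bliss score = (M-E)/(1-Fa), with E the expected Bliss-additive effect.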

Compound | growth inhibition by drug alone (10 nM, time (day): 3) | growth inhibition by drug alone (10 nM, time (day): 4) | growth inhibition by drug alone (10 nM, time (day): 5) | growth inhibition by drug alone (10 nM, time (day): 6) | growth inhibition by drug alone (1000 nM, time (day): 3) | growth inhibition by drug alone (1000 nM, time (day): 4) | growth inhibition by drug alone (1000 nM, time (day): 5) | growth inhibition by drug alone (1000 nM, time (day): 6)
C[C@@H](Oc1cc(-c2cnn(C3CCNCC3)c2)cnc1N)c1c(Cl)ccc(F)c1Cl | 0.0921 | 0.0793 | 0.115 | -0.0753 | 0.154 | 0.193 | 0.301 | 0.419
CCN[C@H]1C[C@H](C)S(=O)(=O)c2sc(S(N)(=O)=O)cc21 [Dorzolamide HCL] | -0.0781 | -0.0488 | -0.0257 | 0.0748 | 0.15 | 0.182 | 0.141 | 0.205
O=C(CCc1ccc(O)cc1)c1c(O)cc(O)cc1O [Phloretin (Dihydronaringenin)] | 0.0643 | 0.0536 | -0.0351 | -0.0447 | -0.0185 | 0.0218 | -0.0851 | -0.198
Cc1cccc(-c2[nH]c(C(C)(C)C)nc2-c2ccc3nccnc3c2)n1 | 0.121 | 0.0591 | -0.0391 | -0.0718 | 0.0282 | 0.0616 | 0.0184 | -0.0529
Cn1cnc2c(F)c(Nc3ccc(Br)cc3Cl)c(C(=O)NOCCO)cc21 [AZD6244 (Selumetinib)] | 0.124 | 0.0689 | -0.0711 | 0.0468 | 0.116 | 0.112 | -0.011 | 0.127
